# Measured values reported in publication PMC7862700, “An all-to-all approach to the identification of sequence-specific readers for epigenetic DNA modifications on cytosine”.
# How the values were obtained:
# Test in all cases: DAPPL (digital affinity profiling via proximity ligation, sequencing); 10 mM Tris-HCl pH 7.5, 50 mM NaCl, 1 mM DTT, 4% glycerol, room temperature, 30 min; GST-TFs on glutathione beads, 16-mer random dsDNA library, 0.1% formaldehyde crosslink after washing; high values mean tight binding
# Settings in all cases: protein: recombinant; tags: N-terminal GST; dsDNA, one strand shown
# [1] = biological target: T1, ELK1 (Homo sapiens, UniProt P19419 1-428)
# T1 sequence: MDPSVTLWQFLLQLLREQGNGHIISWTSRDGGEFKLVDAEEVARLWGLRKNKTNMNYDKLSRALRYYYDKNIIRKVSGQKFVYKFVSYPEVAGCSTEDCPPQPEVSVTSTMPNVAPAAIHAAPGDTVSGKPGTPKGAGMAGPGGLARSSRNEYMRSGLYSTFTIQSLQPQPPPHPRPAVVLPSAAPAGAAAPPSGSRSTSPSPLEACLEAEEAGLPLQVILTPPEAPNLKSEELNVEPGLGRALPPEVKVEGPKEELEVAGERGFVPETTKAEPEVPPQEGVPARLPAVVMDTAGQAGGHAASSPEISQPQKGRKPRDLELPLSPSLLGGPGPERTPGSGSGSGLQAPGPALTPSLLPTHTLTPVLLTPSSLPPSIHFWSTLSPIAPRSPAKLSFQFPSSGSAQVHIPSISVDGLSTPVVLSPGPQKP
# Procedure, shortened: (§1)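 A tag-only sample was pooled with DNA-barcoded human transcription factors that had been expressed in yeast as GST fusions and captured on glutathione beads. The pools were incubated for 30 min at room temperature with 200 nmole of a random double-stranded 16-mer DNA library in Tris/NaCl/DTT/glycerol buffer, then washed, crosslinked with 0.1% formaldehyde, proximity-ligated (BsaI/T4 ligase, 1 h, 37 °C), PCR-amplified and sequenced on an Illumina NextSeq500. Binding signal is each hexamer's read frequency for a factor divided by its frequency for the tag-only sample.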
# [2] = biological target: T2, GABPA (Homo sapiens, UniProt Q06546 1-454)
# T2 sequence: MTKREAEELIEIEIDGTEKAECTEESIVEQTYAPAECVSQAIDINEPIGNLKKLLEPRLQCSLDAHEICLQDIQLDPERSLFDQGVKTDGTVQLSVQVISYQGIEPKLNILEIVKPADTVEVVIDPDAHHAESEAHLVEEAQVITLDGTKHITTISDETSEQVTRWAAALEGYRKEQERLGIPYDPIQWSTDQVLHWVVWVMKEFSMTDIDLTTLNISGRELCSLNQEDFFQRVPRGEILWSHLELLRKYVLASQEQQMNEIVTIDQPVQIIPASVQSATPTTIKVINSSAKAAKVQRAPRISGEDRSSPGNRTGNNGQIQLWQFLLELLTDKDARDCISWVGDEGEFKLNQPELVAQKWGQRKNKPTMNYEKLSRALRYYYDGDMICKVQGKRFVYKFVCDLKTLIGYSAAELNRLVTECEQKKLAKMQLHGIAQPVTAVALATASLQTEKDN
# Procedure, shortened: as §1
# [3] = biological target: T3, ERG (Homo sapiens, UniProt P11308 1-479)
# T3 sequence: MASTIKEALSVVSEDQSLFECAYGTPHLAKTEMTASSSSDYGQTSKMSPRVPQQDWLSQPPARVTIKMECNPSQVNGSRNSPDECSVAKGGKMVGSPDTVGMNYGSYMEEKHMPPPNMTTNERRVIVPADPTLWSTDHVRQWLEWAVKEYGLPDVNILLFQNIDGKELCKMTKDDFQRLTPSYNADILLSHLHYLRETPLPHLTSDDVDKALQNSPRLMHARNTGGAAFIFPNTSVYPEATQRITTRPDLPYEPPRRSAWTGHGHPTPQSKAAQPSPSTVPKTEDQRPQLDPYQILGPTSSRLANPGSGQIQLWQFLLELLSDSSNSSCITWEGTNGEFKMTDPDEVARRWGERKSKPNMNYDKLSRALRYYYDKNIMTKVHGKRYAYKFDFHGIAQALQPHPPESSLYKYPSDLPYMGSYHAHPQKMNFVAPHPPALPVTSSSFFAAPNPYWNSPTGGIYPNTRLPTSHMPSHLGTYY
# Procedure, shortened: as §1
# [4] = biological target: ELF1 (Homo sapiens, UniProt P32519 1-619)
# Sequence of ELF1 (P32519 whole entry): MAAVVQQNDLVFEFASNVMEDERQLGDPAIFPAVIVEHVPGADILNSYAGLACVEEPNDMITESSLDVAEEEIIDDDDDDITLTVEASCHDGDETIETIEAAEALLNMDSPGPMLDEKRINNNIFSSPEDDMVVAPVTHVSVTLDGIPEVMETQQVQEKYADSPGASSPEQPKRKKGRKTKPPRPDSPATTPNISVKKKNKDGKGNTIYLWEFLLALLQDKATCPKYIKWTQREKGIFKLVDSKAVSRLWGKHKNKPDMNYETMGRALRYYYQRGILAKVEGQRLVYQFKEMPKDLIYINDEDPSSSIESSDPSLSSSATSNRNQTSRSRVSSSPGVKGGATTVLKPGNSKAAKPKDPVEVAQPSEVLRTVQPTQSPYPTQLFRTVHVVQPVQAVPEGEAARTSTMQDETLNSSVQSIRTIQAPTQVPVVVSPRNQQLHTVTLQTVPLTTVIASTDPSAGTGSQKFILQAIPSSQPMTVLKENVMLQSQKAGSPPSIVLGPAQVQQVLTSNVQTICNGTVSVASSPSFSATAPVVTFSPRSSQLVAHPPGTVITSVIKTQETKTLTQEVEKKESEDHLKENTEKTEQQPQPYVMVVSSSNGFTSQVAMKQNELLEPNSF
# Procedure, shortened: as §1
# [5] = biological target: T4, EHF (Homo sapiens, UniProt Q9NZC4 1-300)
# T4 sequence: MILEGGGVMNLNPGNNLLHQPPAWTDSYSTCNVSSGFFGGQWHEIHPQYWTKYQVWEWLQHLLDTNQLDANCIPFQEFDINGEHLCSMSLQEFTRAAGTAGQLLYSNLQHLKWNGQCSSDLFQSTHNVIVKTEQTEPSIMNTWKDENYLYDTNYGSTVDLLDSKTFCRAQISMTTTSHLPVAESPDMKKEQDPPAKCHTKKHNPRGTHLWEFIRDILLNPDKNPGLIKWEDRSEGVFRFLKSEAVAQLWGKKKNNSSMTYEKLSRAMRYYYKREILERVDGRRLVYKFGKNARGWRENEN
# Procedure, shortened: as §1
# [6] = biological target: SPIB (Homo sapiens, UniProt Q01892 1-262)
# Sequence of SPIB (Q01892 whole entry): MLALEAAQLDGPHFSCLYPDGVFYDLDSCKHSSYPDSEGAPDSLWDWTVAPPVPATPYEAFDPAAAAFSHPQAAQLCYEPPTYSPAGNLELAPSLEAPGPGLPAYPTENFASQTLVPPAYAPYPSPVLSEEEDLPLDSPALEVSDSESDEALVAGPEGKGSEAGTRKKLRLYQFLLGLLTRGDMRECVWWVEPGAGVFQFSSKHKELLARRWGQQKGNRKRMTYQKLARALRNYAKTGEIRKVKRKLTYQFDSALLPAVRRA
# Procedure, shortened: as §1
# [7] = biological target: T5, FEV (Homo sapiens, UniProt Q99581 1-238)
# T5 sequence: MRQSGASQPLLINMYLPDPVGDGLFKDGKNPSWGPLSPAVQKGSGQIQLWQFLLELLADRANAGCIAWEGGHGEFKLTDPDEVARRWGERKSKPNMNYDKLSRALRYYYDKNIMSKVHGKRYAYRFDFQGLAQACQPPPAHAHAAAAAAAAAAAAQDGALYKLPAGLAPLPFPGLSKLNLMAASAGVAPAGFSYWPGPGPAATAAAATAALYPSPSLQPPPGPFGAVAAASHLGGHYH
# Procedure, shortened: as §1
# [8] = biological target: ETV5 (Homo sapiens, UniProt P41161 1-510)
# Sequence of ETV5 (P41161 whole entry): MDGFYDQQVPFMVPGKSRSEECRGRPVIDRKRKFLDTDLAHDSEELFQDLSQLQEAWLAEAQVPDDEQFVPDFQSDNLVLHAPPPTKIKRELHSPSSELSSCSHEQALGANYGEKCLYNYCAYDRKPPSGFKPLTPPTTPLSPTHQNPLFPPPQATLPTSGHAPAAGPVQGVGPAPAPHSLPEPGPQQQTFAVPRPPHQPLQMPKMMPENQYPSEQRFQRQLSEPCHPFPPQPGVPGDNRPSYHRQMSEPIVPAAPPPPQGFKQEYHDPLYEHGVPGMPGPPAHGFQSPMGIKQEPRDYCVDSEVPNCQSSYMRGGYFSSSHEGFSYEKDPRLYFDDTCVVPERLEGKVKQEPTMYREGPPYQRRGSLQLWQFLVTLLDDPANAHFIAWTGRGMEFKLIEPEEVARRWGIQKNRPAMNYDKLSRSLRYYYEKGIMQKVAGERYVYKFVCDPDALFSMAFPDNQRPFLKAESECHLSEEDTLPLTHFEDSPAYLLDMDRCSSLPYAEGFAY
# Procedure, shortened: as §1
# [9] = biological target: T6, ELK4 (Homo sapiens, UniProt P28324-2 1-405)
# T6 sequence: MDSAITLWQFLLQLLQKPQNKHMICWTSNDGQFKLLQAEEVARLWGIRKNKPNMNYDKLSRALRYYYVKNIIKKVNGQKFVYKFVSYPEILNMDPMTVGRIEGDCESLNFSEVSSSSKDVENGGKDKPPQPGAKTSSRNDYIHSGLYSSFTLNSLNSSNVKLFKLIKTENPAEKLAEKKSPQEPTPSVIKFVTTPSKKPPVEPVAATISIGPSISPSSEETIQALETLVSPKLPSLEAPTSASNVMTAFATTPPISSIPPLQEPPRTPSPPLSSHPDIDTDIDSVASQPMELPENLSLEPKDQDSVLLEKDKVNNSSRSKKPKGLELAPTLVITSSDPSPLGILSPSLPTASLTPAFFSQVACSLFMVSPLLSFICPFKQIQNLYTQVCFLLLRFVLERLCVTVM
# Procedure, shortened: as §1
sequence,measurement,setting,value
TGTAAG,binding signal,[1],"1.06 fold enrichment (6-mer frequency, TF over GST control)"
same,binding signal,[2],"1.03 fold enrichment (6-mer frequency, TF over GST control)"
same,binding signal,[3],"1.07 fold enrichment (6-mer frequency, TF over GST control)"
same,binding signal,[4],"1.11 fold enrichment (6-mer frequency, TF over GST control)"
same,binding signal,[5],"1.16 fold enrichment (6-mer frequency, TF over GST control)"
same,binding signal,[6],"1.06 fold enrichment (6-mer frequency, TF over GST control)"
same,binding signal,[7],"1.06 fold enrichment (6-mer frequency, TF over GST control)"
same,binding signal,[8],"1.08 fold enrichment (6-mer frequency, TF over GST control)"
same,binding signal,[9],"1.06 fold enrichment (6-mer frequency, TF over GST control)"
